# Data: article PMC7862700, “An all-to-all approach to the identification of sequence-specific readers for epigenetic DNA modifications on cytosine”
# How the values were obtained:
# Assay in all cases: DAPPL (digital affinity profiling via proximity ligation, sequencing); 10 mM Tris-HCl pH 7.5, 50 mM NaCl, 1 mM DTT, 4% glycerol, room temperature, 30 min; GST-TFs on glutathione beads, 16-mer random dsDNA library, 0.1% formaldehyde crosslink after washing; high values mean tight binding
# FLI1 = target: T1, FLI1 (Homo sapiens, UniProt Q01543 1-452); conditions: protein: recombinant; tags: N-terminal GST; dsDNA, one strand shown
# T1 sequence: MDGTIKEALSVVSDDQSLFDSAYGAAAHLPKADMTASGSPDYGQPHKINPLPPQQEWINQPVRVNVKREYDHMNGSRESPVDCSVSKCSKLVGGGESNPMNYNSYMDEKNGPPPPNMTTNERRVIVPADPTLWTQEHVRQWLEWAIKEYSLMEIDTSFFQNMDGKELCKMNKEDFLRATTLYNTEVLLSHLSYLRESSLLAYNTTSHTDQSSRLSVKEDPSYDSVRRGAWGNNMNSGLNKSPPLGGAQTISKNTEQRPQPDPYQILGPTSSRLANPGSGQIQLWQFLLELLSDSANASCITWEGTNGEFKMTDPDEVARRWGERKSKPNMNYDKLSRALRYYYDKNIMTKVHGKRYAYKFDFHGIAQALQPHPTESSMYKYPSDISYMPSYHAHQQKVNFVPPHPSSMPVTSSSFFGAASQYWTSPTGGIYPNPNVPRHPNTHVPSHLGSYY
# Outline: (§1)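 Pools of DNA-barcoded human transcription factors, expressed in yeast as GST fusions on glutathione beads and combined with a tag-only sample, were incubated with 200 nmole of a 16-mer random double-stranded DNA library. Incubation took 30 min at room temperature in Tris/NaCl/DTT/glycerol buffer and was followed by washing, 0.1% formaldehyde crosslinking, proximity ligation (BsaI/T4 ligase, 1 h, 37 °C), PCR amplification and sequencing on an Illumina NextSeq500. Binding signal is the ratio of a hexamer's read frequency for a factor to its frequency for the tag-only sample.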
# ELK1 = target: T2, ELK1 (Homo sapiens, UniProt P19419 1-428); conditions: protein: recombinant; tags: N-terminal GST; dsDNA, one strand shown
# T2 sequence: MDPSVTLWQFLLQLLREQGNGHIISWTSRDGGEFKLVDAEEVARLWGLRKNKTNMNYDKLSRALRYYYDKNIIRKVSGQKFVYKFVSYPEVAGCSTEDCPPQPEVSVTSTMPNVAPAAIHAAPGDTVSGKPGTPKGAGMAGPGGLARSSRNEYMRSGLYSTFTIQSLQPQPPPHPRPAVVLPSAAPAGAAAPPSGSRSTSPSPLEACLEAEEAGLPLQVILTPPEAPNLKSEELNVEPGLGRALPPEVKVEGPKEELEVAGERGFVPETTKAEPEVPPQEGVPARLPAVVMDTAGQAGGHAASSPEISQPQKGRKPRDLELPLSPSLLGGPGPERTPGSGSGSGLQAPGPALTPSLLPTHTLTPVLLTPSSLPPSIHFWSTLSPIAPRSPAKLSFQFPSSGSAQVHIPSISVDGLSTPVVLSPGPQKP
# Outline: as §1
# GABPA = target: T3, GABPA (Homo sapiens, UniProt Q06546 1-454); conditions: protein: recombinant; tags: N-terminal GST; dsDNA, one strand shown
# T3 sequence: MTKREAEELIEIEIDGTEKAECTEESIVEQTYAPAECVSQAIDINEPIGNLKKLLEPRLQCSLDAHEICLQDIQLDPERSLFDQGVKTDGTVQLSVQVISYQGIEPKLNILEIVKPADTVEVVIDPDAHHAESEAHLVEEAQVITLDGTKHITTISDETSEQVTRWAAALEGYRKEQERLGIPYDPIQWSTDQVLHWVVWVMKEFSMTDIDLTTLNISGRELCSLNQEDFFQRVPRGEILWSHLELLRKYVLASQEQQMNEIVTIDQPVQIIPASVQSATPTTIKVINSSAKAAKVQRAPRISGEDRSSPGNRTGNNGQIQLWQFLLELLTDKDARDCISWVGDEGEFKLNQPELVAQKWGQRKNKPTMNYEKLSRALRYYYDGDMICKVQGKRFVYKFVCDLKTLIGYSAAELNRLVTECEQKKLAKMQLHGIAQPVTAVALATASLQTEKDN
# Outline: as §1
# ERG = target: T4, ERG (Homo sapiens, UniProt P11308 1-479); conditions: protein: recombinant; tags: N-terminal GST; dsDNA, one strand shown
# T4 sequence: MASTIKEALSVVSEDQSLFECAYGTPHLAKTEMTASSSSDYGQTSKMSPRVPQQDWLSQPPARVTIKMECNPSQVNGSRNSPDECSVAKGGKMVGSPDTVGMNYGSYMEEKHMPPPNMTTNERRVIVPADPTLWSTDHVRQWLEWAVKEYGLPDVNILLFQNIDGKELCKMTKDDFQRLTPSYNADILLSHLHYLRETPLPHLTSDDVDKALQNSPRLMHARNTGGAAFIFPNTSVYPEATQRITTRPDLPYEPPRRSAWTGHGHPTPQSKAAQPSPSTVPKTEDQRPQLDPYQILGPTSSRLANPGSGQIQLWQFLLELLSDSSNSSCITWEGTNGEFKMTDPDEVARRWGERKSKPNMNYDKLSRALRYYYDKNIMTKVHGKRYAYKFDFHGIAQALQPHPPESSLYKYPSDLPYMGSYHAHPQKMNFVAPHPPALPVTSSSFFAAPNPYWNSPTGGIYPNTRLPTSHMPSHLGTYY
# Outline: as §1
# ELF1 = ELF1 (Homo sapiens, UniProt P32519 1-619); conditions: protein: recombinant; tags: N-terminal GST; dsDNA, one strand shown
# Sequence of ELF1 (P32519 whole entry): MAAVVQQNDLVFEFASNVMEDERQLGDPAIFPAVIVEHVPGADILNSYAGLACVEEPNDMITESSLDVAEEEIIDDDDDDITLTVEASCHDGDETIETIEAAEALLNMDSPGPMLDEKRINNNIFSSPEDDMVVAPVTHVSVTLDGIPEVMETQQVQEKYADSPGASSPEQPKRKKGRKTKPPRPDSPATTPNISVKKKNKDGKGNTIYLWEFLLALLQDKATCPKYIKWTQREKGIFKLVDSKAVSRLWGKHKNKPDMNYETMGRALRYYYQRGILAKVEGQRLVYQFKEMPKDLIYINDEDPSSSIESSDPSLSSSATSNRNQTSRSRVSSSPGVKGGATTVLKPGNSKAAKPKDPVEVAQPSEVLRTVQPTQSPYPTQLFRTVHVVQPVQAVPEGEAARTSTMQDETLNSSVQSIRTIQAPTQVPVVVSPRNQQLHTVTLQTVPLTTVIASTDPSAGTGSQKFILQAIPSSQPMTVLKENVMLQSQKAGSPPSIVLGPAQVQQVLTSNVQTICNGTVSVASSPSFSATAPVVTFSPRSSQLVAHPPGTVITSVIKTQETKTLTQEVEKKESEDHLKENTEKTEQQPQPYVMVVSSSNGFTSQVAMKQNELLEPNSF
# Outline: as §1
# EHF = target: T5, EHF (Homo sapiens, UniProt Q9NZC4 1-300); conditions: protein: recombinant; tags: N-terminal GST; dsDNA, one strand shown
# T5 sequence: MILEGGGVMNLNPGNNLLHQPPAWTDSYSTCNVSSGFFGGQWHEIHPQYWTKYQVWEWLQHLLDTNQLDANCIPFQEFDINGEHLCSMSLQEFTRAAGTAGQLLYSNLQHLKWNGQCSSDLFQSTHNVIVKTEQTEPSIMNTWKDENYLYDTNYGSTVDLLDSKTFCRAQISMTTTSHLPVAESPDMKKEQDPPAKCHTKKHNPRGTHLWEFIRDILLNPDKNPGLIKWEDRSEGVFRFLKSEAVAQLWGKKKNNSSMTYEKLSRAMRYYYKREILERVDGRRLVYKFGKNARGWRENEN
# Outline: as §1
# SPIB = SPIB (Homo sapiens, UniProt Q01892 1-262); conditions: protein: recombinant; tags: N-terminal GST; dsDNA, one strand shown
# Sequence of SPIB (Q01892 whole entry): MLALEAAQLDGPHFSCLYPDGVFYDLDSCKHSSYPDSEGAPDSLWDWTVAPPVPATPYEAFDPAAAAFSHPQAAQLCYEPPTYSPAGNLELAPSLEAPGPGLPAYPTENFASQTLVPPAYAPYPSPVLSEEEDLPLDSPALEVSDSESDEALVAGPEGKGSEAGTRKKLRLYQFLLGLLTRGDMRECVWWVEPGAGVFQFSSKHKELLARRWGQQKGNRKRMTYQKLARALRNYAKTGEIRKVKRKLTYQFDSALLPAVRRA
# Outline: as §1
# ELK3 = target: T6, ELK3 (Homo sapiens, UniProt P41970 1-407); conditions: protein: recombinant; tags: N-terminal GST; dsDNA, one strand shown
# T6 sequence: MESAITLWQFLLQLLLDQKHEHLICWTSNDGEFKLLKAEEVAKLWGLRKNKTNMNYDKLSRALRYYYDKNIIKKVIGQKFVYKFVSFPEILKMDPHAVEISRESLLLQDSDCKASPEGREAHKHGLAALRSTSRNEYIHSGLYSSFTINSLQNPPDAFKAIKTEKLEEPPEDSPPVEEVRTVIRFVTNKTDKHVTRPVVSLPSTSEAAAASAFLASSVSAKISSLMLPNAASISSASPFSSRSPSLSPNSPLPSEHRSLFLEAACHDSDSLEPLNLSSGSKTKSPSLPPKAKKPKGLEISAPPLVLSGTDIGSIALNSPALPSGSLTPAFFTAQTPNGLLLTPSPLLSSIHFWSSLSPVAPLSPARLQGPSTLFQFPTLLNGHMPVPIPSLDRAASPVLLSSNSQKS
# Outline: as §1
# FEV = target: T7, FEV (Homo sapiens, UniProt Q99581 1-238); conditions: protein: recombinant; tags: N-terminal GST; dsDNA, one strand shown
# T7 sequence: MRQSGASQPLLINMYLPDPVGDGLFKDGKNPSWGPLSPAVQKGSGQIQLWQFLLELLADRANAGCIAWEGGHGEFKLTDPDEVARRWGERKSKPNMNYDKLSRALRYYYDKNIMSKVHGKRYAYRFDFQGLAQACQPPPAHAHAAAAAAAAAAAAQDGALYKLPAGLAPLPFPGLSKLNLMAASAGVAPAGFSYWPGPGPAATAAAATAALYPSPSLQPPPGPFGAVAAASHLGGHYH
# Outline: as §1
# ETV5 = ETV5 (Homo sapiens, UniProt P41161 1-510); conditions: protein: recombinant; tags: N-terminal GST; dsDNA, one strand shown
# Sequence of ETV5 (P41161 whole entry): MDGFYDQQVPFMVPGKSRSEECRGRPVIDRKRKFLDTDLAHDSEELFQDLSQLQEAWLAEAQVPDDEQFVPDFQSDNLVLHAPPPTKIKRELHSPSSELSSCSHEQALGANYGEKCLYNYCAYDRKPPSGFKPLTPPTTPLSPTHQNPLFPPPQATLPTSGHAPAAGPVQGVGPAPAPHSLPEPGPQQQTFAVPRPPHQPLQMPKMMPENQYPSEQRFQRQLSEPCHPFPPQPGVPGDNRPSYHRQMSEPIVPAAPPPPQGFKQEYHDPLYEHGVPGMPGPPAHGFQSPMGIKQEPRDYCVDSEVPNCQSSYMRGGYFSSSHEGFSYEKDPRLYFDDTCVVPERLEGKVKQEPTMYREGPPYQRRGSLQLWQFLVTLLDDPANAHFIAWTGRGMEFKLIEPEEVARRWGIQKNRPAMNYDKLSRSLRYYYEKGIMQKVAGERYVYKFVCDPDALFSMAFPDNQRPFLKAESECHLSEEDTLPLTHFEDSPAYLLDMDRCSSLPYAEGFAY
# Outline: as §1
# HSF1 = HSF1 (Homo sapiens, UniProt Q00613 1-529); conditions: protein: recombinant; tags: N-terminal GST; chain copies: 3; dsDNA, one strand shown
# Sequence of HSF1 (Q00613 whole entry): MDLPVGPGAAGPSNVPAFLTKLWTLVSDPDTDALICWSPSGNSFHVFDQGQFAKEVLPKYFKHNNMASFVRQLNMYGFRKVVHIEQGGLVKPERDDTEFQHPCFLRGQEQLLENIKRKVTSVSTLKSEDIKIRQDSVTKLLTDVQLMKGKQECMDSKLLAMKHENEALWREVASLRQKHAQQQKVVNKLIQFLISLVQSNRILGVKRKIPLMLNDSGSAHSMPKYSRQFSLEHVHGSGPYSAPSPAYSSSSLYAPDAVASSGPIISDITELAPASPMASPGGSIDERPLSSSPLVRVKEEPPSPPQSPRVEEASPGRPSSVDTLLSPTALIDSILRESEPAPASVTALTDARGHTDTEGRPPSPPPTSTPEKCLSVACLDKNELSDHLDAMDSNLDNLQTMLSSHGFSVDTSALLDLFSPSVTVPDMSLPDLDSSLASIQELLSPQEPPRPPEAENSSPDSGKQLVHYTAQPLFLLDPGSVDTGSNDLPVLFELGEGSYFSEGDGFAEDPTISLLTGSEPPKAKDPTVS
# Outline: as §1
# SPIC = target: T8, SPIC (Homo sapiens, UniProt Q8N5J4 1-248); conditions: protein: recombinant; tags: N-terminal GST; dsDNA, one strand shown
# T8 sequence: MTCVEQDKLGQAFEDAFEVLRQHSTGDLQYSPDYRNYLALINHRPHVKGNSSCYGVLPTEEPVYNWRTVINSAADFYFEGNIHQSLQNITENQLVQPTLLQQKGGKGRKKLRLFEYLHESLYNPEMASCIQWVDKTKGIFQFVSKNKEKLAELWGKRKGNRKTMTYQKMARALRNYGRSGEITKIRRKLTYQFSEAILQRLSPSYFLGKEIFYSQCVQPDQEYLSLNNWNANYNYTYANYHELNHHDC
# Outline: as §1
# ELF4 = ELF4 (Homo sapiens, UniProt Q99607 1-663); conditions: protein: recombinant; tags: N-terminal GST; dsDNA, one strand shown
# Sequence of ELF4 (Q99607 whole entry): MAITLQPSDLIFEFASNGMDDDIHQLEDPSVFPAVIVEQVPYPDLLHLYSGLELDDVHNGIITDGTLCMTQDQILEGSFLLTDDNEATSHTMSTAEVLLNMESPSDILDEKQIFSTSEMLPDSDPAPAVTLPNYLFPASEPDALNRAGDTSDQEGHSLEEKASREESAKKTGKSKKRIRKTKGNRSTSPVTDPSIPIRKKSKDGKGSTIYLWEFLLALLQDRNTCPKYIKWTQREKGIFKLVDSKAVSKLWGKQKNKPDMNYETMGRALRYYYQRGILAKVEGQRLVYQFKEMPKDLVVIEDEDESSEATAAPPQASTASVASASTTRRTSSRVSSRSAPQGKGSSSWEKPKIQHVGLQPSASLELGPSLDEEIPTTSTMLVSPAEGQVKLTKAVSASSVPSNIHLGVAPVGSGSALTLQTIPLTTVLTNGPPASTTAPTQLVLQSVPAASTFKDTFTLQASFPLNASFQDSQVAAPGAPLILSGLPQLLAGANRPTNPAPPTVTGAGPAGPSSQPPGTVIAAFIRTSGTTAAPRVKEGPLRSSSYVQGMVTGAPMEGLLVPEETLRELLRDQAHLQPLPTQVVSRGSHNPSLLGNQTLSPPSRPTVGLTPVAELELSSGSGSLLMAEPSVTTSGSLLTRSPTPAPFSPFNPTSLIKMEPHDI
# Outline: as §1
# ELK4 = target: T9, ELK4 (Homo sapiens, UniProt P28324-2 1-405); conditions: protein: recombinant; tags: N-terminal GST; dsDNA, one strand shown
# T9 sequence: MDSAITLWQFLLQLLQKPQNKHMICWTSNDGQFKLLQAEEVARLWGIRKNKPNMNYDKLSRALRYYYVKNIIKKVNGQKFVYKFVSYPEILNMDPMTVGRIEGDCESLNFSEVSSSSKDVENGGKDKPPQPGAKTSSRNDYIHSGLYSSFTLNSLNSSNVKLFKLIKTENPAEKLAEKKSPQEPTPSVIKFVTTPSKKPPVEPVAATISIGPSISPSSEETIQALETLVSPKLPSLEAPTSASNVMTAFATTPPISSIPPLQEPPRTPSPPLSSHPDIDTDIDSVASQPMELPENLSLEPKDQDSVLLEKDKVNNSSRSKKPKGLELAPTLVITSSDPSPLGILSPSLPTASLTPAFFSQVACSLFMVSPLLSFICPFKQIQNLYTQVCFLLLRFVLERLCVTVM
# Outline: as §1
# ETV2 = target: T10, ETV2 (Homo sapiens, UniProt O00321 1-342); conditions: protein: recombinant; tags: N-terminal GST; dsDNA, one strand shown
# T10 sequence: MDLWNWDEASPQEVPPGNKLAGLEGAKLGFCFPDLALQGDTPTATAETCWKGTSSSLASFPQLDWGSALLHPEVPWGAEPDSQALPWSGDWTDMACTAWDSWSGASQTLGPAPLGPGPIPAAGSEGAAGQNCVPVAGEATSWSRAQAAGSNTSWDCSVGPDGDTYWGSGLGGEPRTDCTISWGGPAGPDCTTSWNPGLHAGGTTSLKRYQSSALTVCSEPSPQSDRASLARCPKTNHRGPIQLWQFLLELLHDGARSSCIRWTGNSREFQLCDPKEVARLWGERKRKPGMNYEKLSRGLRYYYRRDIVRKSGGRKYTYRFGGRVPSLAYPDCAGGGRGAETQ
# Outline: as §1
# ELF3 = target: T11, ELF3 (Homo sapiens, UniProt P78545 1-371); conditions: protein: recombinant; tags: N-terminal GST; dsDNA, one strand shown
# T11 sequence: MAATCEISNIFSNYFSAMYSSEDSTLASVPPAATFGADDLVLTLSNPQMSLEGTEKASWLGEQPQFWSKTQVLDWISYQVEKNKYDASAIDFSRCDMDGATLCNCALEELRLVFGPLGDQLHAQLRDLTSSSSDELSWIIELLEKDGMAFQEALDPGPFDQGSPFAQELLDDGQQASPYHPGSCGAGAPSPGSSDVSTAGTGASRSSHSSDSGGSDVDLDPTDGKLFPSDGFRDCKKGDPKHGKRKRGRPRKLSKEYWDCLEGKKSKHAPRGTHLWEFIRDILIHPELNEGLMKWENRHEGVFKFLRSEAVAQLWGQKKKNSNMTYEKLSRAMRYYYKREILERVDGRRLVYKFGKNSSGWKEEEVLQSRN
# Outline: as §1
# CRX = CRX (Homo sapiens, UniProt O43186 1-299); conditions: protein: recombinant; tags: N-terminal GST; dsDNA, one strand shown
# Sequence of CRX (O43186 whole entry): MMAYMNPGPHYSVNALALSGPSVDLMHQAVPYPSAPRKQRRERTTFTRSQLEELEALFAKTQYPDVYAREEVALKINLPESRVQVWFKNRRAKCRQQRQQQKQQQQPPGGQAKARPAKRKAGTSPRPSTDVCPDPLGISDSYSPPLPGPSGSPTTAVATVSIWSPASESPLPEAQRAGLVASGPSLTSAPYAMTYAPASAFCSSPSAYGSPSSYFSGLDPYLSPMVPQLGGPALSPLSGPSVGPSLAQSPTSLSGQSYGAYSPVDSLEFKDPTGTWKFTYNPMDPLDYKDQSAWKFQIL
# Outline: as §1
# ETV1 = ETV1 (Homo sapiens, UniProt P50549 1-477); conditions: protein: recombinant; tags: N-terminal GST; dsDNA, one strand shown
# Sequence of ETV1 (P50549 whole entry): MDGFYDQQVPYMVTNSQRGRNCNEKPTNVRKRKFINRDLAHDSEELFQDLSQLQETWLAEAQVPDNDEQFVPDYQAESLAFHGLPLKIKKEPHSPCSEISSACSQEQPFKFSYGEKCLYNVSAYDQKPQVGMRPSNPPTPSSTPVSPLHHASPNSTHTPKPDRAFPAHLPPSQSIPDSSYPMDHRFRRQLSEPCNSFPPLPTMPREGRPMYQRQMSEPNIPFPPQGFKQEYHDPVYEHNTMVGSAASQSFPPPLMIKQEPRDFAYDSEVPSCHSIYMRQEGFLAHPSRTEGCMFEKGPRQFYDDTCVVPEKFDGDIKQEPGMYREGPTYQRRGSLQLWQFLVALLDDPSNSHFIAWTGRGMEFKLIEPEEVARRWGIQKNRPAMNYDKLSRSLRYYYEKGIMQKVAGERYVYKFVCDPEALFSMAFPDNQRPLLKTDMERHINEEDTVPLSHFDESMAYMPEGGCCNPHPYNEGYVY
# Outline: as §1
sequence,measurement,setting,value
ATTAGC,binding signal,FLI1,"1.17 fold enrichment (6-mer frequency, TF over GST control)"
same,binding signal,ELK1,"1.08 fold enrichment (6-mer frequency, TF over GST control)"
same,binding signal,GABPA,"1.08 fold enrichment (6-mer frequency, TF over GST control)"
same,binding signal,ERG,"1.15 fold enrichment (6-mer frequency, TF over GST control)"
same,binding signal,ELF1,"1.11 fold enrichment (6-mer frequency, TF over GST control)"
same,binding signal,EHF,"1.07 fold enrichment (6-mer frequency, TF over GST control)"
same,binding signal,SPIB,"1.03 fold enrichment (6-mer frequency, TF over GST control)"
same,binding signal,ELK3,"1.09 fold enrichment (6-mer frequency, TF over GST control)"
same,binding signal,FEV,"1.05 fold enrichment (6-mer frequency, TF over GST control)"
same,binding signal,ETV5,"1.04 fold enrichment (6-mer frequency, TF over GST control)"
same,binding signal,HSF1,"1.87 fold enrichment (6-mer frequency, TF over GST control)"
same,binding signal,SPIC,"1.22 fold enrichment (6-mer frequency, TF over GST control)"
same,binding signal,ELF4,"1.15 fold enrichment (6-mer frequency, TF over GST control)"
same,binding signal,ELK4,"1.14 fold enrichment (6-mer frequency, TF over GST control)"
same,binding signal,ETV2,"1.13 fold enrichment (6-mer frequency, TF over GST control)"
same,binding signal,ELF3,"1.14 fold enrichment (6-mer frequency, TF over GST control)"
same,binding signal,CRX,"2.83 fold enrichment (6-mer frequency, TF over GST control)"
same,binding signal,ETV1,"1.16 fold enrichment (6-mer frequency, TF over GST control)"
